Screens (PubChem)
Shiga inhibitor – inhibitors of Shiga toxin in Vero cells. inhibition, % at 38.7 µM. AID 2315. Vero cells, Shiga toxin protein synthesis inhibition reporter. actives 9.2% (n = 290,000); in the data active = inhibition mostly above about 28%, no sharp cut-off; inactive = mostly below about 43%; also: 0% is about no effect
SARS PLP yeast – blocks SARS-CoV papain-like protease in a yeast assay; S. cerevisiae expressing SARS-CoV PLpro, growth rescue; Potency, µM (series often up to 32.9 µM), inactives show top-dose activity, positive = growth rescue, most hits filed as activators; actives 0.19% (n = 330,000); also: potency is read from the fitted curve at half-maximal effect; 0% is about no effect; nearly all actives have a fitted effect of over 55% in size
NS1 function inh – blocks influenza NS1 protein function; Potency, µM (doses to about 46.1 µM), for the others: at the highest dose activity, positive = more growth; actives 0.4% (n = 270,000); also: potency is read from the fitted curve at half-maximal effect; actives are rising curves; nearly all actives have a fitted effect of over 50% in size
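In this qHTS, NS1 from influenza A is expressed in budding yeast, where it slows growth. Cells are switched from glucose to 2% galactose medium (pH 6.0, -URA), treated with compound, and growth recovery is read at OD600.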
Pf growth 96h – P. falciparum growth inhibition at 96 hours | P. falciparum luciferase reporter growth, 96 h | Potency, µM (series often up to 28.7 µM), inactives show at the highest dose activity change, negative = inhibition, usual class: inhibitors | actives 6.9% (n = 320,000); active = well fitted inhibition curve with a large enough effect; inconclusive = small, poorly fitted or top-dose-only effect, or another doubt; inactive = no such curve, though single readings can be large or run the other way; also: potency is read from the fitted curve at half-maximal effect; % is scaled to controls: 0 for no effect and ±100 for the full control effect
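P. falciparum expressing integrated firefly luciferase, in erythrocytes at 2% hematocrit, 0.05% parasitemia, incubated with compounds 96 h at 37 C, 5% CO2. Growth inhibition read as loss of luminescence; two-generation exposure targets delayed-death apicoplast inhibitors.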
Pf growth 48h – P. falciparum growth inhibition at 48 hours (one generation); P. falciparum luciferase growth in erythrocytes, 48 h; Potency, µM (highest dose often 28.7 µM), for the others: at the top dose activity change, negative = inhibition, most hits filed as inhibitors; actives 5.9% (n = 310,000); active = well fitted inhibition curve with a large enough effect; inconclusive = small, poorly fitted or top-dose-only effect, or another doubt; inactive = no such curve, though single readings can be large or run the other way; also: potency is read from the fitted curve at half-maximal effect; % is scaled to controls: 0 for no effect and ±100 for the full control effect
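Luminescence readout; reporter = integrated firefly luciferase in P. falciparum. RBC culture at 2% hematocrit, 0.1% parasitemia final, 37 C/5% CO2; decreased signal taken as growth inhibition.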
CHX counter – counter-screen hit for Shiga toxin inhibitors, cycloheximide; actives 12% (n = 300,000); cell reporter, cycloheximide protein synthesis inhibition counterscreen; max response, %; in the data active = max response mostly above about 13%, no sharp cut-off; inactive = mostly below about 14%; also: read at 38.3 µM for the half of the compounds with a filed dose; 0% is about no effect
An asterisk follows results filed as active; ? = inconclusive; · = not tested or not shown; [ ] = another dose, or the depositor's remark. Compounds with a hit are over-represented: about 21% of the library has one in this group of screens. Unless noted, calls follow the shape of the full dose curve.

SMILES	Shiga inhibitor	SARS PLP yeast	NS1 function inh	Pf growth 96h	Pf growth 48h	CHX counter
CCOc1ccc(N(CC(=O)N2CCCCC2)S(=O)(=O)c2ccc(Cl)cc2)cc1	21	-22%	-63%	-16%	?	-7
COc1ccc(C(=O)N2CC3(CC(c4cccc([N+](=O)[O-])c4)=NO3)C[C@H]2C(=O)NCC(N)=O)cc1 (some centres not stated)	-12	12%	-21%	53%	?	-4
OC[C@H]1NC[C@@H](O)[C@@H](O)[C@@H]1O	7	·	·	·	·	-6
COc1cccc(C(CNC(=O)C(c2ccccc2)c2ccccc2)N(C)C)c1 (configuration not stated)	-5	0%	4%	-15%	-6%	8
O=C(NNC(=O)c1ccccc1[N+](=O)[O-])c1ccco1	13	2%	·	0%	70%	11
O=C1Nc2ccccc2/C1=N\N=C\C1=C(N2CCOCC2)C(=C\c2ccccc2)/CC1	-7	0%	-8%	2.9µM*	?	-2
COC(=O)Nc1ccc(S(=O)(=O)N2CCC(C(=O)N3CCCC(C)C3)CC2)cc1 (configuration not stated)	18	0%	-4%	12%	0%	2
CCOc1cc2nc(-c3ccc(OC)c(OC)c3)nc(NCCCN3CCOCC3)c2cc1OC	-13	3%	0%	0.074µM*	·	-5
C=CCNC(=O)/C=C/c1c(F)cccc1Cl	57*	-10%	-18%	16%	57%	29*
O=C(CSc1nc2ccccc2s1)N1c2ccccc2Sc2ccc(Cl)cc21	-3	-2%	25%	5.9µM*	?	-3
O=C(NCC1CCCO1)c1ccc(COCC(F)(F)C(F)F)cc1 (configuration not stated)	26	5%	4%	·	33%	19*
Nc1c(C(=O)Nc2ccccc2F)sc2nc(-c3cccnc3)ccc12	27	-4%	-6%	31%	96%	3
CCOC(=O)c1cc2c(=O)n(C)c3ccccc3c2s1	·	·	-2%	·	·	·
COc1ccc(C[C@H]2CN3C(=NC[C@@H]3C)N2CCNC(=O)CCC2CCCCC2)cc1	-4	0%	4%	?	?	-1
COc1ccc(S(=O)(=O)N2CC(O)CC2C(=O)OCC(=O)Nc2ccc(Cl)cn2)cc1 (configuration not stated)	-6	-2%	-1%	1.5µM*	7%	-1
CCOC(=O)CC(=O)CSc1nc2sc(C)cc2c(=O)n1Cc1ccco1	14	4%	-14%	·	4.7µM*	-4
CCN(CC)S(=O)(=O)c1ccc2[nH]c(=O)cc(C(=O)NCc3ccccc3)c2c1	-2	10%	-9%	20%	10%	-4
Cc1c(C)c2c(OCC(=O)NCC(C)C)cc3c(c2oc1=O)CCC(C)(C)O3	-5	0%	2%	?	8.3µM*	-1
CN(CC(=O)Nc1ccccc1Br)C(=O)CNC(=O)c1ccco1	·	0%	·	5%	25%	·
CC(C)(C)C(=O)/C=C/c1ccc(Oc2ccccc2)cc1	120*	-3%	-34%	47%	161%	50*
COC(=O)CCC(=O)OC1(C)C(=O)C=C2C=C(C3CC3)N(CCCCO)C=C2C1=O (configuration not stated)	20	-1%	1%	7.4µM*	?	-4
C=CCc1ccc(O)c(-c2ccc(O)c(CC=C)c2)c1	27	-3%	-67%	8.3µM*	?	5
COc1ccccc1N1CCN(C(=O)C(C)CS(=O)(=O)c2ccc3c(c2)NC(=O)CS3)CC1 (configuration not stated)	12	?	8%	45%	?	8
CC(/C=N/NC(=O)CSc1n[nH]c(=O)[nH]c1=O)=C\c1ccccc1	18	1%	2%	13%	-5%	8
CCc1ccccc1NC(=O)c1ccc(-n2c(C)ccc2C)cc1	-7	-3%	9%	15µM*	?	-2
SMILES	Shiga inhibitor	SARS PLP yeast	NS1 function inh	Pf growth 96h	Pf growth 48h	CHX counter
CCOC1(c2ccccc2)CC1C(=O)N/N=C/c1cccc([N+](=O)[O-])c1 (configuration not stated)	35	0%	-3%	?	?	-2
CCN1CCN(c2nc3c(C)cccn3c(=O)c2/C=C(\C#N)S(=O)(=O)c2ccc(C)cc2)CC1	16	-1%	-2%	4.1µM*	13%	-4
CCOc1ccc2[nH]c(C)c(CN3CCOCC3)c(=O)c2c1	18	0%	6%	86%	-6%	-3
CS(=O)(=O)N(CC(=O)NCc1ccc2c(c1)OCO2)Cc1ccccc1	-15	4%	1%	?	4%	4
O=C(COc1ccc(Cl)cc1Cl)Nc1ccccc1NS(=O)(=O)c1cccs1	94*	0%	7%	15%	46%	47*
CCOC(=O)N1CCN(C(=O)c2ccc3c(c2)N=C(C)c2cc(Cl)ccc2S3)CC1	-5	0%	-16%	?	9.3µM*	-2
COc1nc(-c2ccc(C)cc2)ccc1-c1noc(-c2ccco2)n1	70*	6%	-15%	-11%	47%	28*
COc1ccccc1CNc1ccc2c(c1)CCC2	·	-6%	1%	?	?	32*
Cc1c(F)c(F)c(COC(=O)C2C(/C=C(\Cl)C(F)(F)F)C2(C)C)c(F)c1F (configuration not stated)	-3	·	·	·	·	10
CC[C@H](C)[C@H](NC(=O)[C@H](Cc1ccc(O)cc1)NC(=O)[C@@H]1CCCN1C(=O)[C@@H](N)CCCN=C(N)N)C(=O)N[C@@H](CC(C)C)C(=O)O	-2	·	·	·	·	-5
CCN1CCN(C(=O)c2cn(CCOC)c(=O)c3c2c2ccccc2n3C)CC1	13	3%	5%	?	3%	4
COc1ccc(C(=O)NC2CCCCC2)cc1S(=O)(=O)N1CCOCC1	-14	3%	-8%	?	-14%	-6
COc1cc(OC)cc(-n2nnnc2SCC(=O)Nc2nc3c(s2)CCCC3)c1	-18	1%	2%	·	-7%	-5
Cc1cc(SCC(=O)c2cccs2)n2nc(C)c(-c3ccccc3)c2n1	39*	4%	?	0%	?	39*
CCOc1ccc(N(CC(=O)Nc2cccnc2)S(=O)(=O)c2ccc(C)cc2)cc1	·	-6%	·	2%	13µM*	·
COc1ccc(CCNC2CC(=O)N(CCc3ccc(OC)c(OC)c3)C2=O)cc1 (configuration not stated)	-5	-4%	-1%	4.7µM*	·	-2
O=C1c2ccccc2COc2ccc(O)cc21	64	-16%	-82%	116%	20%	10
CC(=O)NC12CC3CC(C1)CC(C(=O)OCC(=O)c1ccc4c(c1)OCCO4)(C3)C2	80*	3%	-19%	-15%	·	45*
O=C(C1=C[C@H](c2csc3ccccc23)C[C@H](OCCCCO)O1)N1CCN(Cc2ccccc2)CC1	-1	-2%	-8%	2.3µM*	3.7µM*	-2
NS(=O)(=O)c1ccc(NC(=O)COC(=O)c2cnc(Cl)c(Cl)c2)cc1	-3	0%	0%	-3%	-20%	-2
Cc1nonc1OCC(C)(COc1nonc1C)NC(=O)c1ccccc1	12	1%	2%	?	?	-1
O=C(/C=N/NC(=O)c1ccccc1Br)c1ccccc1	81*	-1%	-8%	31%	23%	46*
